# Source: the supplement of paper PMC11628255, “Interference of metal ions on the bioluminescent signal of firefly, Renilla, and NanoLuc luciferases in high-throughput screening assays” (Frontiers in Chemistry, 2024)
# ± gives the standard deviation of the averaged measurements.
# Tested on: NanoLuc luciferase (NLuc)
# Assay: residual bioluminescent signal relative to negative control without GSH; higher = less interference (more residual luciferase signal)
# Details: screening conditions buffer
# Experimental: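 Selected metal salts at 3-4 concentrations tested on purified FLuc, NLuc or RLuc in screening buffer with 0, 0.2 or 2 mM glutathione added; 10 min enzyme pre-incubation at RT, luminescence 10 min after substrate. Signal normalised to negative control without GSH (% N_VALUE); triplicate wells.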
# [1] = metal salt concentration 1 mM, glutathione 0 mM
# [2] = metal salt concentration 1 mM, glutathione 0.2 mM
# [3] = metal salt concentration 1 mM, glutathione 2 mM
# [4] = metal salt concentration 0.001 mM, glutathione 0 mM
# [5] = metal salt concentration 0.001 mM, glutathione 0.2 mM
# [6] = metal salt concentration 0.001 mM, glutathione 2 mM
smiles,measurement,setting,value
O=[N+]([O-])[O-].O=[N+]([O-])[O-].[Cu+2] [copper(II) nitrate],residual bioluminescent signal,"metal salt concentration 0.0005 mM, glutathione 0 mM",104 ± 4.1%
same,residual bioluminescent signal,"metal salt concentration 0.0005 mM, glutathione 0.2 mM",106 ± 5.4%
same,residual bioluminescent signal,"metal salt concentration 0.0005 mM, glutathione 2 mM",89.3 ± 3.6%
same,residual bioluminescent signal,"metal salt concentration 0.017 mM, glutathione 0 mM",101 ± 7.7%
same,residual bioluminescent signal,"metal salt concentration 0.017 mM, glutathione 0.2 mM",104 ± 6.7%
same,residual bioluminescent signal,"metal salt concentration 0.017 mM, glutathione 2 mM",92.9 ± 4.8%
same,residual bioluminescent signal,"metal salt concentration 0.02 mM, glutathione 0 mM",86.4 ± 3.7%
same,residual bioluminescent signal,"metal salt concentration 0.02 mM, glutathione 0.2 mM",98 ± 2.7%
same,residual bioluminescent signal,"metal salt concentration 0.02 mM, glutathione 2 mM",84.1 ± 2.6%
same,residual bioluminescent signal,[1],0.661 ± 0.17%
same,residual bioluminescent signal,[2],1.03 ± 0.57%
same,residual bioluminescent signal,[3],68.9 ± 7.9%
O=[N+]([O-])[O-].O=[N+]([O-])[O-].[Zn+2] [zinc nitrate],residual bioluminescent signal,[4],98.9 ± 6.3%
same,residual bioluminescent signal,[5],103 ± 6.2%
same,residual bioluminescent signal,[6],89.6 ± 2.3%
same,residual bioluminescent signal,"metal salt concentration 0.174 mM, glutathione 0 mM",50.9 ± 6%
same,residual bioluminescent signal,"metal salt concentration 0.174 mM, glutathione 0.2 mM",72.7 ± 2.8%
same,residual bioluminescent signal,"metal salt concentration 0.174 mM, glutathione 2 mM",77.5 ± 7.3%
same,residual bioluminescent signal,[1],34.2 ± 8.5%
same,residual bioluminescent signal,[2],42.1 ± 1.7%
same,residual bioluminescent signal,[3],63.9 ± 1.7%
same,residual bioluminescent signal,"metal salt concentration 5 mM, glutathione 0 mM",5.95 ± 1.4%
same,residual bioluminescent signal,"metal salt concentration 5 mM, glutathione 0.2 mM",7.9 ± 2.7%
same,residual bioluminescent signal,"metal salt concentration 5 mM, glutathione 2 mM",12.4 ± 2.1%
O=[N+]([O-])[O-].[Ag+] [silver nitrate],residual bioluminescent signal,[4],98.9 ± 6.8%
same,residual bioluminescent signal,[5],102 ± 1.4%
same,residual bioluminescent signal,[6],90.9 ± 4.7%
same,residual bioluminescent signal,"metal salt concentration 0.0114 mM, glutathione 0 mM",15.6 ± 8%
same,residual bioluminescent signal,"metal salt concentration 0.0114 mM, glutathione 0.2 mM",106 ± 1.6%
same,residual bioluminescent signal,"metal salt concentration 0.0114 mM, glutathione 2 mM",85.33 ± 0.82%
same,residual bioluminescent signal,"metal salt concentration 0.05 mM, glutathione 0 mM",2.78 ± 0.95%
same,residual bioluminescent signal,"metal salt concentration 0.05 mM, glutathione 0.2 mM",107 ± 4.8%
same,residual bioluminescent signal,"metal salt concentration 0.05 mM, glutathione 2 mM",85.7 ± 1%
same,residual bioluminescent signal,[1],3.17 ± 0.68%
same,residual bioluminescent signal,[2],15.2 ± 5.5%
same,residual bioluminescent signal,[3],82.48 ± 0.71%
